ChEMBL document CHEMBL4513216, “Probing the Open Global Health Chemical Diversity Library for Multistage-Active Starting Points for Next-Generation Antimalarials” (ACS Infect Dis, 2020)
Hit rate of the full screen: of about 69,000 compounds, about 8,600 (12%) showed an effect of 50% or more. The sample holds strong results, similar compounds and a random draw of the others, so the mix is not that of the screen.

Test system: Plasmodium berghei
Experiment: Screen against P. berghei liver stage (PbLuc), transformed with Luciferase, at 10uM
Assay type: functional, HepG2
Conditions: tested at 10 uM

| SMILES | INHIBITION [%] |
| --- | --- |
| Cc1cc(C)n(CC2CCCCN2CC(=O)Nc2nccs2)n1 (stereo not drawn) | 77.6 |
| NCC1CCC(C(NC(=O)c2cccc(F)c2)c2ccccn2)CC1 (stereo not drawn) | 14.4 |
| Cc1nc(-c2ccc(S(=O)(=O)N3CCOCC3)cc2)co1 | 14.8 |
| CCn1c(C)cc(C(=O)N2C[C@@H](C(=O)O)[C@H](c3ccccc3C)C2)c1C | 0.33 |
| Cc1cc(=O)n2nc(Oc3ccc(F)c(F)c3)sc2n1 | 42.5 |
| CC(C)CCC(C)NC(=O)CN1C=Nc2ccccc2S1(=O)=O (stereo not drawn) | 12.7 |
| CN(CCOc1ccc(F)cc1)S(=O)(=O)c1cnn(C)c1 | 21.2 |
| CS(=O)(=O)N1CCN(C(=O)c2cc(-c3cccs3)cs2)CC1 | 33.3 |
| Cc1ccc(OCC(=O)N2CCCC(n3nc(C)nc3C)C2)cc1 (stereo not drawn) | 25.1 |
| N[C@@H]1CCN(Cc2cc(-c3ccccc3OC(F)(F)F)no2)C[C@H]1O | -48.3 |
| Cc1nnc(NCc2cccc(OCC3CCCO3)c2)c(C#N)c1C (stereo not drawn) | 1.74 |
| Cc1nc(C)n(CC2CCCN2CCc2cccs2)n1 (stereo not drawn) | 52 |
| O=C1NC2(CCN(Cc3cccs3)CC2)CC1c1ccncc1 (stereo not drawn) | 59.1 |
| CC(C)N1CCOC(CC(=O)N2CCCN(Cc3ccncc3)CC2)C1 (stereo not drawn) | 58.5 |
| Cc1ccc2cc(C3(O)CCN(C(=O)CN4CCCC4)CC3)ccc2n1 | -9.67 |
| Cc1ccc2c(c1)C(NC(C)C)CC21CCNCC1 (stereo not drawn) | -46.4 |
| CC(=O)N1CCC(Cc2nccnc2-c2c(C)n[nH]c2C)C1 (stereo not drawn) | -14.1 |
| CCn1ccc(C(=O)Nc2ccc3c(c2)C(C)(C)C(=O)N3C)n1 | 40 |
| COc1ccc(C2(C(=O)NC3CCc4nccn4C3)CCCC2)cc1 (stereo not drawn) | 24.3 |
| CSCCC(=O)N1C[C@H](Nc2ccnc(C)n2)[C@@H](C(C)C)C1 | -15.5 |
| COc1cc2nc3n(c(=O)c2cc1OC)CCN(C(C)=O)CC3 | 21 |
| O=S(=O)(CCN1CCCCC1Cn1cccn1)c1ccccc1 (stereo not drawn) | 25.8 |
| COc1ccc(CNCc2nnc3n2CC(C(F)(F)F)CC3)cc1 (stereo not drawn) | 27.5 |

| SMILES | INHIBITION [%] |
| --- | --- |
| Nc1cc2c(nn1)CCN(C(=O)c1cccc3c1OCO3)C2 | -16 |
| O=C(NCc1cccc(F)c1)N1CCc2ncnc(NC3CC3)c2CC1 | 16.8 |
| c1cc(CN2CCc3ncc(CN4CCOCC4)n3CC2)cs1 | -36 |
| O=C(C1CCC1)N1CCC2(CCCN2CC2CC2)CC1 | 22.3 |
| Cc1cc(C(=O)N2CCn3nc(C(=O)NC4CC4)cc3C2)nc(C)n1 | 34.2 |
| CCOC(=O)N1[C@@H](c2ccco2)[C@@H](CO)C[C@]12CCCCNC2=O | 1.04 |
| O=C(NC1CC1)C1CCc2nnc(-c3cccnc3)n21 (stereo not drawn) | 47.4 |
| Cc1c(C(=O)N2CCNC(=O)C2)sc2nc[nH]c(=O)c12 | 20.6 |
| Cc1nc2c(c(NC(C)C)n1)CCN(C1CCOCC1)CC2 | 36.4 |
| COCCC(C)NC(=O)N1CCSC(C)(C)C1 (stereo not drawn) | 48.3 |
| CN(C)c1cc(C(=O)N2CCCC2)ccn1 | -4.567 |
| O=C1N(CCCc2ccccc2)CCCC1(O)CNCC1CCCCC1 (stereo not drawn) | 39.5 |
| Cc1nn2cccnc2c1C(=O)NCc1ccccc1OCC1CC1 | 18.3 |
| O=C(Cn1ncc(N2CCCC2)cc1=O)Nc1ccc2nccnc2c1 | 6.69 |
| CCOC1CCN(C(=O)NCCc2ccn(-c3ccccc3)n2)CC1 | -10.1 |
| CCCc1ccc2oc(C(=O)N3CCN(CCOC)CC3)c(C)c2c1 | -13.1 |
| Cc1nc(N2CCCC2)nc2c1CCN(C(=O)NC1CCCC1)CC2 | -6.23 |
| Cc1cnn(CC2CN(Cc3csc(C4CCCC4)n3)CCO2)c1 (stereo not drawn) | -6.44 |
| CC(C)N1CCC(c2cccc(C(=O)N(C)C)n2)CC1 | -7.66 |
| O=C(Cn1cc(-n2cccc2)cn1)NCC1CCC1 | 55.6 |
| CN(Cc1ccsc1)C(=O)Nc1ccc(S(C)(=O)=O)cc1 | 31.8 |
| COc1cccc(-c2nccnc2C2CCN(C(C)=O)CC2)c1 | 57.4 |
| COc1ccc2c(c1)OCC(CNC(=O)c1cnc(O)cn1)C2 (stereo not drawn) | 12.9 |

| SMILES | INHIBITION [%] |
| --- | --- |
| Cc1nc(CN2CCc3ncnc(-c4ccc(F)cc4)c3CC2)cs1 | 15.4 |
| Cc1ccc(CN2CCN(C(=O)c3ccc(CO)cc3)C(C)C2=O)cc1 (stereo not drawn) | 60.3 |
| CC(=O)NCc1noc2c1CN(Cc1cccs1)CC2 | 6.83 |
| CNC(=O)C1CN(C)CCN(CCCOc2ccccc2F)C1 (stereo not drawn) | 8.72 |
| CCNC(=O)c1ccc(NC2CCOC3(CCCCC3)C2)nn1 (stereo not drawn) | -9.82 |
| Cc1ccc(CNC(=O)c2nc3c(n2C)CCN(c2ncccn2)C3)o1 | 48.4 |
| Cc1ccc(CN2CCc3onc(C(=O)Nc4cccnc4)c3C2)o1 | -12.2 |
| Cc1nnsc1C(=O)NCCn1ccc(-c2ccncc2)n1 | 61.5 |
| Cc1cc2c(=O)n3c(nc2s1)CCN(C(=O)c1ccncc1)CC3 | 19.9 |
| FC(F)COc1ccccc1NCc1nnsc1Cl | 8.9 |
| Cc1nc(CN2CCN(C(=O)CCc3ccco3)CC2)cs1 | 42.9 |
| c1cc(CNCc2ccnc(N3CCCC3)c2)c2c(c1)OCO2 | -17.2 |
| Cc1cc(CN2CCN(C(C)C)C(CCO)C2)[nH]n1 (stereo not drawn) | 15.5 |
| CCc1ccc(-n2nnc(C(=O)O)c2-c2ccccn2)cc1 | 9.84 |
| Cc1noc(CNC(=O)CN(C)c2nc3c(C)ccc(C)c3s2)n1 | 57.8 |
| Cc1cc(CNC(=O)CCN2CCN(c3ccccn3)CC2)c(C)o1 | 15.8 |
| COCCN1CCC2(CC1)CC(NC(=O)CC1CC1)c1ccccc1O2 (stereo not drawn) | 56.8 |
| c1ccc2ncc(CC3CNCCOC3)cc2c1 (stereo not drawn) | 3.48 |
| O=C(Cc1ccc(F)cc1)NCc1ccc(C(=O)O)o1 | 1.62 |
| COCCN(C)c1ccc(NCc2cscn2)nc1 | 75.1 |
| CC(=O)Nc1ccc(Oc2cc(C)nc(C3CCNCC3)c2)cc1 | 19.15 |
| COc1cc(C)c(C2CC(=O)NCc3nc4sccn4c32)cc1C (stereo not drawn) | -9.18 |
